Data: the supplement of paper PMC4466140

Assays:
Assay in all cases: SPOT peptide array binding signal intensity (averaged, normalized) (arbitrary units (background-subtracted, floor 0; scale differs between SH3 domains)); higher = stronger binding of the SH3 domain to the peptide
AgAbp1 = molecular target: AgAbp1
Procedure: (§1)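 GST-tagged SH3 domains from S. cerevisiae (Sc), A. gossypii (Ag), C. albicans (Ca) and S. pombe (Sp) were incubated at 10 ug/ml overnight at 4 C on cellulose SPOT membranes carrying 292 synthetic 15-mer peptides mined from the S. cerevisiae proteome (cysteines replaced by serines). Binding was detected with anti-GST antibody, HRP secondary and chemiluminescence, quantified with Genespotter, and reported as normalized spot intensities averaged over biological replicates.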

AgBbc1 = molecular target: AgBbc1
Procedure: as §1

AgBem1-D1 = molecular target: AgBem1-D1
Procedure: as §1

AgBzz1-D1 = molecular target: AgBzz1-D1
Procedure: as §1

AgBzz1-D2 = molecular target: AgBzz1-D2
Procedure: as §1

AgCyk3 = molecular target: AgCyk3
Procedure: as §1

AgFus1 = molecular target: AgFus1
Procedure: as §1

AgHof1 = molecular target: AgHof1
Procedure: as §1

AgHse1 = molecular target: AgHse1
Procedure: as §1

AgLsb1 = molecular target: AgLsb1
Procedure: as §1

AgLsb4 = molecular target: AgLsb4
Procedure: as §1

AgMyo5 = molecular target: AgMyo5
Procedure: as §1

AgNbp2 = molecular target: AgNbp2
Procedure: as §1

AgRvs167 = molecular target: AgRvs167
Procedure: as §1

AgSho1 = molecular target: AgSho1
Procedure: as §1

AgSla1-D1-D2 = molecular target: AgSla1-D1-D2
Procedure: as §1

AgSla1-D3 = molecular target: AgSla1-D3
Procedure: as §1

CaAbp1-D1 = molecular target: CaAbp1-D1
Procedure: as §1

CaAbp1-D2 = molecular target: CaAbp1-D2
Procedure: as §1

CaBbc1 = molecular target: CaBbc1
Procedure: as §1

CaBem1-D1 = molecular target: CaBem1-D1
Procedure: as §1

CaBzz1-D1 = molecular target: CaBzz1-D1
Procedure: as §1

CaBzz1-D2 = molecular target: CaBzz1-D2
Procedure: as §1

CaCyk3 = molecular target: CaCyk3
Procedure: as §1

CaFus1 = molecular target: CaFus1
Procedure: as §1

CaHof1 = molecular target: CaHof1
Procedure: as §1

CaHse1 = molecular target: CaHse1
Procedure: as §1

CaLsb1 = molecular target: CaLsb1
Procedure: as §1

CaLsb4 = molecular target: CaLsb4
Procedure: as §1

CaMyo5 = molecular target: CaMyo5
Procedure: as §1

CaNbp2 = molecular target: CaNbp2
Procedure: as §1

CaRvs167 = molecular target: CaRvs167
Procedure: as §1

CaRvs167-3 = molecular target: CaRvs167-3
Procedure: as §1

CaSho1 = molecular target: CaSho1
Procedure: as §1

CaSla1-D1-D2 = molecular target: CaSla1-D1-D2
Procedure: as §1

CaSla1-D3 = molecular target: CaSla1-D3
Procedure: as §1

ScAbp1 = molecular target: ScAbp1
Procedure: as §1

ScBbc1 = molecular target: ScBbc1
Procedure: as §1

ScBem1-D1 = molecular target: ScBem1-D1
Procedure: as §1

ScBzz1-D1 = molecular target: ScBzz1-D1
Procedure: as §1

ScBzz1-D2 = molecular target: ScBzz1-D2
Procedure: as §1

ScCyk3 = molecular target: ScCyk3
Procedure: as §1

ScFus1 = molecular target: ScFus1
Procedure: as §1

ScHof1 = molecular target: ScHof1
Procedure: as §1

ScHse1 = molecular target: ScHse1
Procedure: as §1

ScLsb1 = molecular target: ScLsb1
Procedure: as §1

ScLsb2 = molecular target: ScLsb2
Procedure: as §1

ScLsb3 = molecular target: ScLsb3
Procedure: as §1

ScLsb4 = molecular target: ScLsb4
Procedure: as §1

ScMyo3 = molecular target: ScMyo3
Procedure: as §1

ScMyo5 = molecular target: ScMyo5
Procedure: as §1

ScNbp2 = molecular target: ScNbp2
Procedure: as §1

ScPex13 = molecular target: ScPex13
Procedure: as §1

ScRvs167 = molecular target: ScRvs167
Procedure: as §1

ScSho1 = molecular target: ScSho1
Procedure: as §1

ScSla1-D1-D2 = molecular target: ScSla1-D1-D2
Procedure: as §1

ScSla1-D3 = molecular target: ScSla1-D3
Procedure: as §1

SpAbp1-D1 = molecular target: SpAbp1-D1
Procedure: as §1

SpBbc1 = molecular target: SpBbc1
Procedure: as §1

SpBzz1-D1 = molecular target: SpBzz1-D1
Procedure: as §1

SpBzz1-D2 = molecular target: SpBzz1-D2
Procedure: as §1

SpCyk3 = molecular target: SpCyk3
Procedure: as §1

SpHof1 = molecular target: SpHof1
Procedure: as §1

SpHof1-2 = molecular target: SpHof1-2
Procedure: as §1

SpHof1-3 = molecular target: SpHof1-3
Procedure: as §1

SpHse1 = molecular target: SpHse1
Procedure: as §1

SpLsb1 = molecular target: SpLsb1
Procedure: as §1

SpLsb4 = molecular target: SpLsb4
Procedure: as §1

SpMyo1 = molecular target: SpMyo1
Procedure: as §1

SpNbp2 = molecular target: SpNbp2
Procedure: as §1

SpPex13 = molecular target: SpPex13
Procedure: as §1

SpRvs167 = molecular target: SpRvs167
Procedure: as §1

SpSla1-D1-D2 = molecular target: SpSla1-D1-D2
Procedure: as §1

SpSla1-D3 = molecular target: SpSla1-D3
Procedure: as §1

PVLPPPRSPNRPTLS
SPOT peptide array binding signal intensity (AgAbp1): 24 | SPOT peptide array binding signal intensity (AgBbc1): 700 | SPOT peptide array binding signal intensity (AgBem1-D1): 43 | SPOT peptide array binding signal intensity (AgBzz1-D1): 20 | SPOT peptide array binding signal intensity (AgBzz1-D2): 1 | SPOT peptide array binding signal intensity (AgCyk3): ≤ 0 | SPOT peptide array binding signal intensity (AgFus1): ≤ 0 | SPOT peptide array binding signal intensity (AgHof1): 9 | SPOT peptide array binding signal intensity (AgHse1): ≤ 0 | SPOT peptide array binding signal intensity (AgLsb1): 1 | SPOT peptide array binding signal intensity (AgLsb4): 369 | SPOT peptide array binding signal intensity (AgMyo5): 15.5 | SPOT peptide array binding signal intensity (AgNbp2): 1.5 | SPOT peptide array binding signal intensity (AgRvs167): 5.67 | SPOT peptide array binding signal intensity (AgSho1): ≤ 0 | SPOT peptide array binding signal intensity (AgSla1-D1-D2): ≤ 0 | SPOT peptide array binding signal intensity (AgSla1-D3): 0.5 | SPOT peptide array binding signal intensity (CaAbp1-D1): 418 | SPOT peptide array binding signal intensity (CaAbp1-D2): 79 | SPOT peptide array binding signal intensity (CaBbc1): 1660 | SPOT peptide array binding signal intensity (CaBem1-D1): 31 | SPOT peptide array binding signal intensity (CaBzz1-D1): 264 | SPOT peptide array binding signal intensity (CaBzz1-D2): 56 | SPOT peptide array binding signal intensity (CaCyk3): 67 | SPOT peptide array binding signal intensity (CaFus1): ≤ 0 | SPOT peptide array binding signal intensity (CaHof1): 2 | SPOT peptide array binding signal intensity (CaHse1): 1.5 | SPOT peptide array binding signal intensity (CaLsb1): ≤ 0 | SPOT peptide array binding signal intensity (CaLsb4): 1570 | SPOT peptide array binding signal intensity (CaMyo5): 2.5 | SPOT peptide array binding signal intensity (CaNbp2): 126 | SPOT peptide array binding signal intensity (CaRvs167): 114 | SPOT peptide array binding signal intensity (CaRvs167-3): 16.5 | SPOT peptide array binding signal intensity (CaSho1): ≤ 0 | SPOT peptide array binding signal intensity (CaSla1-D1-D2): 110 | SPOT peptide array binding signal intensity (CaSla1-D3): ≤ 0 | SPOT peptide array binding signal intensity (ScAbp1): 47.5 | SPOT peptide array binding signal intensity (ScBbc1): 186 | SPOT peptide array binding signal intensity (ScBem1-D1): 3.5 | SPOT peptide array binding signal intensity (ScBzz1-D1): 20 | SPOT peptide array binding signal intensity (ScBzz1-D2): 10 | SPOT peptide array binding signal intensity (ScCyk3): ≤ 0 | SPOT peptide array binding signal intensity (ScFus1): ≤ 0 | SPOT peptide array binding signal intensity (ScHof1): 63 | SPOT peptide array binding signal intensity (ScHse1): ≤ 0 | SPOT peptide array binding signal intensity (ScLsb1): 284 | SPOT peptide array binding signal intensity (ScLsb2): 4 | SPOT peptide array binding signal intensity (ScLsb3): 4370 | SPOT peptide array binding signal intensity (ScLsb4): 372 | SPOT peptide array binding signal intensity (ScMyo3): 150 | SPOT peptide array binding signal intensity (ScMyo5): 14.5 | SPOT peptide array binding signal intensity (ScNbp2): 16 | SPOT peptide array binding signal intensity (ScPex13): 47 | SPOT peptide array binding signal intensity (ScRvs167): 1120 | SPOT peptide array binding signal intensity (ScSho1): 7 | SPOT peptide array binding signal intensity (ScSla1-D1-D2): 483 | SPOT peptide array binding signal intensity (ScSla1-D3): 12.5 | SPOT peptide array binding signal intensity (SpAbp1-D1): 70 | SPOT peptide array binding signal intensity (SpBbc1): 26 | SPOT peptide array binding signal intensity (SpBzz1-D1): 295 | SPOT peptide array binding signal intensity (SpBzz1-D2): ≤ 0 | SPOT peptide array binding signal intensity (SpCyk3): 1 | SPOT peptide array binding signal intensity (SpHof1): 7.5 | SPOT peptide array binding signal intensity (SpHof1-2): 12.5 | SPOT peptide array binding signal intensity (SpHof1-3): 46.5 | SPOT peptide array binding signal intensity (SpHse1): 108 | SPOT peptide array binding signal intensity (SpLsb1): 866 | SPOT peptide array binding signal intensity (SpLsb4): 3730 | SPOT peptide array binding signal intensity (SpMyo1): 71.2 | SPOT peptide array binding signal intensity (SpNbp2): 8 | SPOT peptide array binding signal intensity (SpPex13): ≤ 0 | SPOT peptide array binding signal intensity (SpRvs167): 1240 | SPOT peptide array binding signal intensity (SpSla1-D1-D2): ≤ 0 | SPOT peptide array binding signal intensity (SpSla1-D3): ≤ 0

RKRRTHLRLPLIRSN
SPOT peptide array binding signal intensity (AgAbp1): 23 | SPOT peptide array binding signal intensity (AgBbc1): 105 | SPOT peptide array binding signal intensity (AgBem1-D1): 130 | SPOT peptide array binding signal intensity (AgBzz1-D1): 2 | SPOT peptide array binding signal intensity (AgBzz1-D2): 34.5 | SPOT peptide array binding signal intensity (AgCyk3): 2 | SPOT peptide array binding signal intensity (AgFus1): 1070 | SPOT peptide array binding signal intensity (AgHof1): 107 | SPOT peptide array binding signal intensity (AgHse1): 1100 | SPOT peptide array binding signal intensity (AgLsb1): ≤ 0 | SPOT peptide array binding signal intensity (AgLsb4): 137 | SPOT peptide array binding signal intensity (AgMyo5): 0.5 | SPOT peptide array binding signal intensity (AgNbp2): 63.8 | SPOT peptide array binding signal intensity (AgRvs167): 2.83 | SPOT peptide array binding signal intensity (AgSho1): 37.5 | SPOT peptide array binding signal intensity (AgSla1-D1-D2): 29.5 | SPOT peptide array binding signal intensity (AgSla1-D3): 2.25 | SPOT peptide array binding signal intensity (CaAbp1-D1): 243 | SPOT peptide array binding signal intensity (CaAbp1-D2): 301 | SPOT peptide array binding signal intensity (CaBbc1): 211 | SPOT peptide array binding signal intensity (CaBem1-D1): 41.5 | SPOT peptide array binding signal intensity (CaBzz1-D1): 73.5 | SPOT peptide array binding signal intensity (CaBzz1-D2): 71 | SPOT peptide array binding signal intensity (CaCyk3): 20 | SPOT peptide array binding signal intensity (CaFus1): 1220 | SPOT peptide array binding signal intensity (CaHof1): 0.25 | SPOT peptide array binding signal intensity (CaHse1): 29.6 | SPOT peptide array binding signal intensity (CaLsb1): ≤ 0 | SPOT peptide array binding signal intensity (CaLsb4): 85 | SPOT peptide array binding signal intensity (CaMyo5): 0.5 | SPOT peptide array binding signal intensity (CaNbp2): 406 | SPOT peptide array binding signal intensity (CaRvs167): 19 | SPOT peptide array binding signal intensity (CaRvs167-3): 42 | SPOT peptide array binding signal intensity (CaSho1): 478 | SPOT peptide array binding signal intensity (CaSla1-D1-D2): ≤ 0 | SPOT peptide array binding signal intensity (CaSla1-D3): 4.62 | SPOT peptide array binding signal intensity (ScAbp1): 27 | SPOT peptide array binding signal intensity (ScBbc1): 31.1 | SPOT peptide array binding signal intensity (ScBem1-D1): 61.2 | SPOT peptide array binding signal intensity (ScBzz1-D1): 15.5 | SPOT peptide array binding signal intensity (ScBzz1-D2): 21.2 | SPOT peptide array binding signal intensity (ScCyk3): 98 | SPOT peptide array binding signal intensity (ScFus1): 573 | SPOT peptide array binding signal intensity (ScHof1): 2.75 | SPOT peptide array binding signal intensity (ScHse1): 1680 | SPOT peptide array binding signal intensity (ScLsb1): 0.25 | SPOT peptide array binding signal intensity (ScLsb2): 1 | SPOT peptide array binding signal intensity (ScLsb3): 532 | SPOT peptide array binding signal intensity (ScLsb4): 29.8 | SPOT peptide array binding signal intensity (ScMyo3): ≤ 0 | SPOT peptide array binding signal intensity (ScMyo5): 0.625 | SPOT peptide array binding signal intensity (ScNbp2): 164 | SPOT peptide array binding signal intensity (ScPex13): 1.12 | SPOT peptide array binding signal intensity (ScRvs167): 16.8 | SPOT peptide array binding signal intensity (ScSho1): 1440 | SPOT peptide array binding signal intensity (ScSla1-D1-D2): 268 | SPOT peptide array binding signal intensity (ScSla1-D3): 9.5 | SPOT peptide array binding signal intensity (SpAbp1-D1): 91.2 | SPOT peptide array binding signal intensity (SpBbc1): 2.5 | SPOT peptide array binding signal intensity (SpBzz1-D1): 189
